Assay outcomes deposited in PubChem BioAssay by National Center for Advancing Translational Sciences (NCATS).
Luc counter: blocks Kinase-Glo luciferase, a counter-screen artifact; AID 1379; Potency, µM (highest dose often 38.3 µM), without a hit: top-dose activity change, negative = inhibition, usual class: inhibitors; 0.28% of 200,000 active; Kinase-Glo luciferase, ATP luminescence, 8 min; active = well fitted inhibition curve with a large enough effect; inconclusive = small, poorly fitted or top-dose-only effect; note: potency is the fitted concentration of half-maximal effect; nearly all actives have a fitted effect of over 60% in size
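Light output from Kinase-Glo luciferase with luciferin and 10 uM ATP in 50 mM imidazole pH 7.2, KCl, MgCl2, Tween 20, BSA; compound pin-delivered, 8-min ambient incubation, then luminescence read.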
KCNH2 WT inh: inhibitors of human wildtype KCNH2 potassium channel; Q12809; U2OS, BacMam KCNH2, thallium flux FluxOr; hits give low values; activity change, % at 1.84 µM; 0.37% of 340,000 active; AID 720551;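 active = maximum activity change below -70%; inconclusive = maximum activity change between -70% and -50%; inactive = maximum activity change above -50%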
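U2OS cells were transduced with wild-type KCNH2 virus (2.03 x 10^8 / mL) for 4 h at room temperature, then cultured overnight at 37 C. Thallium flux was read with FluxOr dye. Rate constants were normalized to DMSO controls.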
KCNH2 3.1 inh: KCNH2 3.1 (human) potassium channel inhibition; U2OS KCNH2 3.1, thallium flux FluxOr; hits give low values; activity change, % (tested at about 1.8 µM); 0.95% of 340,000 active;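 active = maximum activity change below -70%; inconclusive = maximum activity change from -70% to -50%; inactive = maximum activity change above -50%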;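 note: thallium influx rate constant from kinetic fluorescence after stimulation buffer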
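U2OS cells transduced with KCNH2 3.1 mutant virus (1.77 x 10^8 /mL, 4 h), plated overnight at 37 C, loaded 45 min with FluxOr dye plus Red40 quencher. Thallium flux rate constant from kinetic reads after stimulation buffer, normalised to controls.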
Starred values were filed as active, the others as inactive; ? = inconclusive; . = no result shown. Shown are actives, neighbours in structure and some others; about 1.2% of the full set was active somewhere. % is set by controls: 0 for no effect and ±100 for the full control effect.

SMILES | Luc counter | KCNH2 WT inh | KCNH2 3.1 inh
Cc1nc2cc(NC(=O)Nc3cccc([N+](=O)[O-])c3)ccc2n1C | . | 2 | -75*
CCCOc1cc(N(CC)CC)ccc1/C=C(/C#N)c1nc2ccc(C)cc2[nH]1 | . | -18 | -42
Cn1c(C(=O)N2CCN(c3nc4ccccc4s3)CC2)cc2sccc21 | 0% | -3 | -2
CSc1ccccc1NC(=O)CN(C)C(=O)c1ccc2c(c1)OCCO2 | . | -4 | -16
Cc1ccccc1NC(=O)CCN1CCN(C/C=C/c2ccccc2)CC1 | 13% | 24 | -85*
CC(=O)Nc1sc(C)c(C)c1C(=O)OCC(=O)Nc1cccc(C)c1 | . | 3 | 3
CC(C)OCCCn1c(SC(C)C(=O)NC2CC2)nc2ccccc2c1=O (configuration not stated) | . | -11 | -1
O=C(c1cc(=O)[nH]c2ccccc12)N1CCN(S(=O)(=O)c2ccc(Cl)cc2)CC1 | . | -115* | -9
Cc1csc(=O)n1CC(=O)OCC(=O)Nc1ccccc1C(C)C | . | 8 | 8
Cc1ccc(S(=O)(=O)N2C[C@H]3[C@H]4C(=O)N(c5ccccc5)C(=O)[C@H]4C[C@H](OC(=O)NC4CC4)[C@@]3(O)C2)cc1 | . | -7 | 4
Nc1ncnc(Nc2ccc(S(N)(=O)=O)cc2)n1 | . | 5 | 4
Cc1cccc(CN2CCC(C(=O)Nc3cccc(-c4cccc(F)c4)c3)CC2)n1 | . | -74* | -94*
Cc1ccccc1C(=O)c1cccn1CC(=O)O | 1% | -4 | -7
COc1ccc(-n2nc3c(c2NC(=O)c2c(F)cccc2Cl)CS(=O)C3)cc1 (configuration not stated) | -1% | -4 | -78*
COc1cccc([C@@H]2Oc3ccc(OC)cc3[C@H](O)[C@H]2O)c1 | -1% | . | .
c1ccc(COc2ccc(OCCCN3CCCC3)cc2)cc1 | 2% | 29 | -50
Cc1ccc(NC(=O)Nc2ccc3c(c2)nc(C)n3C)cc1 | 0% | 4 | .
Cc1cc(NC(=O)c2cccs2)ncc1NC(=O)c1cccc(F)c1 | -10% | 5 | -5
CCCC(=O)Oc1ccc(C2NC(=O)c3ccccc3O2)cc1 (configuration not stated) | . | 2 | 2
COc1cc(OC)c(OC)cc1CN1CCN(C(=O)CC(C)C)CC1 | . | -8 | 1
CCCCn1c(/C=C/c2ccco2)nc2ccccc21 | -19% | -1 | 0
CC(C)Oc1ccc(CN2CCC(n3nccc3NC(=O)CCc3ccccc3)CC2)cc1 | . | -32 | -106*
O=C(Nc1cccc(-c2cccc(Cl)c2)c1)C1CCN(Cc2ccon2)CC1 | . | 38 | -48
CCOc1ccc(NC(=O)CC2C(=O)N(c3ccc(OC)cc3)C(=O)N2Cc2ccc(OC)cc2)cc1 (configuration not stated) | 0% | 7 | 5
Cc1c(NS(C)(=O)=O)c(=O)n(-c2ccccc2)n1C | 2% | 0 | 4
SMILES | Luc counter | KCNH2 WT inh | KCNH2 3.1 inh
O=C(NCc1ccccc1)c1cccc(OCC(=O)N2CCN(C(=O)c3ccco3)CC2)c1 | -4% | 5 | -97*
CC(C)C(NC(=O)OCc1ccccc1)C(=O)O (configuration not stated) | -1% | -3 | 11
COc1cc(C(=O)Nc2ccc3c(c2)Cc2ccccc2-3)cc(OC)c1OC | -2% | -25 | -91*
O=C(NCc1nnc2c(C(F)(F)F)cc(Cl)cn12)c1ccc2c(c1)OCO2 | . | -160* | 11
COc1ccc(CCN2CCCn3c2nc2c3c(=O)n(CC(C)C)c(=O)n2C)cc1OC | . | -1 | -18
CCOc1ccccc1NC(=O)c1cccc(NC(=O)c2ccco2)c1 | 2% | -17 | 9
C/C(=N/O)c1ccc2c(c1)OCCOCCOc1cc(/C(C)=N/O)ccc1OCCOCCO2 | -3% | -42 | -74*
COc1cc(S(=O)(=O)NCc2ccccc2)ccc1Br | 0% | 18 | -1
Cc1cc(C)cc(C(=O)NCC(=O)NNC(=O)CSc2ccccc2F)c1 | . | -2 | 19
NC(=O)COC(=O)c1cccnc1Nc1ccccc1F | 0% | 6 | -72*
O=C(NCC1CCCO1)c1cc2nc(-c3ccco3)cc(C(F)(F)Cl)n2n1 (configuration not stated) | . | -23 | -7
CC(NC(=O)c1ccco1)C(=O)OCC(=O)c1ccc(Cl)s1 (configuration not stated) | . | -224* | -4
CCc1cc2c(=O)n(Cc3ccco3)c(SCC(=O)NCC3CCCO3)nc2s1 (configuration not stated) | . | 6 | -3
Cc1c(C(=O)NCc2ccccc2F)oc2ccccc12 | . | 19 | 14
CN(C)c1ccc(/C=C(/NC(=O)c2ccccc2)C(=O)NCCCn2ccnc2)cc1 | . | 25 | 5
CC1(C)C2CCC1(CS(=O)(=O)N1CCOCC1)C(=O)C2 (configuration not stated) | -2% | 7 | -70*
Cc1ccc(C(=O)NCC(=O)Nc2ccccc2C)o1 | . | -4 | 12
COc1cccc(NC(=O)C(OC(=O)c2cnc(C)cn2)c2ccccc2)c1 (configuration not stated) | . | -11 | -2
O=C(/C=C/Nc1ccc(Br)cc1F)c1ccco1 | 13µM* | 2 | -15
